SW480 rerep: A quantitative high throughput screen for small molecules that induce DNA re-replication in SW480 colon adenocarcinoma cells. SW480 DNA re-replication, Hoechst DNA content imaging, 48 h. 340,000 tested, 1.8% active. Potency, µM (highest dose often 46.1 µM), most hits filed as activators; also: nearly all actives have a fitted effect of over 55% in size
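Readout is total intensity of Hoechst-stained nuclei, excited at 405 nm and collected at 500-530 nm. Compound treatment lasted 48 hr at 37 C in 5% CO2 before staining.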
IL1B secr inh: qHTS for Inhibitors of Inflammasome Signaling: IL-1-beta AlphaLISA Primary Screen. 360,000 tested, 4.7% active. AID 743279, 2014. activity change, % at 57.5 µM. THP-1 LPS/ATP IL-1B secretion, AlphaLISA, 16 h; active compounds read low; in the data active = activity change below about -50%; inconclusive = mostly about -30% to -49%
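THP-1 cells pretreated 1 hr with compounds (up to 57.5 uM final), then stimulated with LPS (250 ng/mL final) plus ATP (1.25 mM final); secreted IL-1B measured by AlphaLISA after 16 hr, decreased signal indicating inhibition.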
KB-V1 cytotox: qHTS assay for MDR1-selective chemotherapeutics: Primary screen using the drug-selected MDR subline cells KB-V1; Potency, µM (top dose mostly 46.1 µM), hits mostly cytotoxic; 400,000 tested, 3.4% active; KB-V1 MDR cells viability, CellTiter-Glo, 72 h; also: nearly all actives have a fitted effect of over 60% in size
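Luminescent ATP read-out (CellTiter-Glo, 10 min) measures survival of drug-selected KB-V1 MDR cells after 72 h, 37 degrees C compound exposure. Medium: phenol-red-free DMEM, 10% FBS. Values from fitted concentration-response curves.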
MCF10A rerep: A quantitative high throughput screen for small molecules that induce DNA re-replication in MCF 10a normal breast cells | MCF 10A DNA re-replication, Hoechst nuclear intensity, 48 h | Potency, µM (highest dose often 46.1 µM), most hits filed as activators | 350,000 tested, 2.9% active | AID 624296, 2012; also: nearly all actives have a fitted effect of over 50% in size
KB-3-1 tox: qHTS assay for MDR1-selective chemotherapeutics: Primary screen using the parental adenocarcinoma cell KB-3-1; Potency, µM (highest dose often 46.1 µM), usual class: cytotoxic; 400,000 tested, 1.4% active; KB-3-1 viability, CellTiter-Glo ATP luminescence, 72 h; also: nearly all actives have a fitted effect of over 60% in size
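KB-3-1 parental drug-naive adenocarcinoma cells in DMEM/10% FBS, incubated 72 h at 37 C with pin-transferred compounds across a concentration series. Viability by CellTiter-Glo luminescence; concentration-response curves fitted after normalization.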
Of the large screens only hits and unclear results are named; the others gave an inactive call; ! = not active in a repeat. Only some compounds are listed: those with a hit (about 9.9% of all), similar ones and a draw of the others. Unless noted, calls follow the shape of the dose curve; as a rule, active = well fitted curve in the direction sought with a large enough effect; inconclusive = small, poorly fitted or top-dose-only effect, or another doubt; inactive = no such curve, though single readings can be large; an effect the other way counts as inactive or inconclusive.

O=C(N/N=C/c1cccc2ccccc12)c1cccc(F)c1	IL1B secr inh -63, KB-V1 cytotox inconclusive, MCF10A rerep inconclusive
c1ccc(-c2nc(-c3ccncc3)no2)cc1	none
COc1ccc(C)cc1NC(=O)CN1C(=O)COc2ccc(S(=O)(=O)N3CCCCCC3)cc21	IL1B secr inh -54
O=C(Nc1cc(S(=O)(=O)N2CCOCC2)ccc1N1CCCCC1)c1ccccc1	IL1B secr inh inconclusive, KB-V1 cytotox 5.2µM
CC(CCCC(C)(C)O)CC1C2=C(CCCC2=O)OC2=C1C(=O)CCC2 (stereo unspecified)	KB-V1 cytotox inconclusive
O=C(CCS(=O)(=O)c1nc(-c2cccs2)cc(C(F)(F)F)n1)Nc1ccc(OC(F)(F)F)cc1	none (no result: SW480 rerep, IL1B secr inh, MCF10A rerep)
COc1ccccc1-c1noc(-c2ccc(N3CCOCC3)c([N+](=O)[O-])c2)n1	none (no result: SW480 rerep, IL1B secr inh, MCF10A rerep)
Cc1cc(C)n2nc(SCC(=O)N3CCCC(C)C3)nc2n1 (stereo unspecified)	none
COc1ccc2c(c1)c(C(=O)CN1CCN(C(=O)c3ccco3)CC1)c(C)n2C	KB-V1 cytotox 23.1µM, MCF10A rerep inconclusive
Cc1cc2c(cc1C)NC(c1c(C)n(C)n(-c3ccccc3)c1=O)C1=C(CC(C)(C)CC1=O)N2 (stereo unspecified)	IL1B secr inh inconclusive, MCF10A rerep 11µM
CN1CCN(S(=O)(=O)c2ccc(N(C)Cc3ccc(C(F)(F)F)cc3)c([N+](=O)[O-])c2)CC1	SW480 rerep inconclusive, IL1B secr inh -85, MCF10A rerep inconclusive
CC(C)(C)C1CCC2(CC1)C(C#N)=C(SCC(=O)Nc1ccccc1)NC(=O)C2C#N (stereo unspecified)	SW480 rerep inconclusive, MCF10A rerep 9.2µM, KB-3-1 tox inconclusive
O=C1C2C3C=CC(C4CC34)C2C(=O)N1/N=C/c1ccc([N+](=O)[O-])o1 (stereo unspecified)	SW480 rerep 10µM, IL1B secr inh -98, KB-V1 cytotox inconclusive, MCF10A rerep 3.3µM, KB-3-1 tox 16µM
O=C(NCCC(=O)N1CCN(S(=O)(=O)c2ccccc2Cl)CC1)Nc1ccccc1	IL1B secr inh inconclusive
Cc1cc(C)n(Cc2ccc(NC(=O)c3ccc(COc4ccccc4Br)cc3)cc2)n1	IL1B secr inh -75, KB-V1 cytotox 2.6µM, KB-3-1 tox 16µM
O=c1c2cc(NC(=S)N3CCC(N4CCCCC4)CC3)ccc2nc2n1CCCCC2	none
COc1ccc(C2=NN(CN3C(=O)C(=O)c4ccccc43)C(c3ccc(C)cc3)C2)cc1 (stereo unspecified)	none
O=C(Nc1ccc(N2CCN(C(=O)c3ccc(Cl)cc3)CC2)cc1)c1ccc([N+](=O)[O-])o1	SW480 rerep inconclusive, IL1B secr inh -107, MCF10A rerep inconclusive
Cc1ccc(Nc2nc(N)nc(-c3oc4ccccc4c3C)n2)cc1	SW480 rerep inconclusive, KB-V1 cytotox inconclusive, MCF10A rerep inconclusive, KB-3-1 tox 0.184µM
COc1ccc(Cc2[nH]n3c(=O)cc(C(C)C)nc3c2-c2ccccc2)cc1	SW480 rerep 10.3µM, MCF10A rerep 2.59µM, KB-3-1 tox 10.3µM
Cc1ccc(S(=O)(=O)Oc2ccccc2N2C(=O)C3CC=CCC3C2=O)cc1 (stereo unspecified)	KB-V1 cytotox 8.2µM
O=C(C[n+]1ccc(/C=C/c2ccccc2)cc1)c1ccc2c(c1)OCCO2	SW480 rerep inconclusive, IL1B secr inh -94, KB-V1 cytotox inconclusive, KB-3-1 tox 12µM
Nc1c(C(=O)NC2CCCC2)c2nc3ccccc3nc2n1N	MCF10A rerep inconclusive
O=C(/C=C\Nc1ccc(Br)cc1)c1cccnc1	MCF10A rerep inconclusive
O=C(OCC(=O)N1CCCCC1)c1c[nH]c2ccccc12	KB-V1 cytotox 21µM
COc1cc(-c2c(C#N)c(N)nc(SCc3ccncc3)c2C#N)cc(OC)c1OC	IL1B secr inh inconclusive
COc1ccc(Oc2c(Cl)cnn(-c3ccc(C)cc3)c2=O)cc1	SW480 rerep inconclusive, IL1B secr inh -114, MCF10A rerep inconclusive
CCOc1ccc(NC(=O)Cn2c(=O)n(-c3cccc(OC)c3)c(=O)c3c4c(sc32)CCCC4)cc1	none (no result: SW480 rerep, IL1B secr inh, MCF10A rerep)
COCCNc1nc(-c2cc(F)ccc2C)c2sc(-c3ccccc3)cc2n1	IL1B secr inh -81.9 (no result: SW480 rerep, MCF10A rerep)
COc1ccc(-c2cc(C(F)(F)F)nc(SCC(=O)NCc3cnn(C)c3C)n2)cc1OC	KB-V1 cytotox 9.2µM, KB-3-1 tox inconclusive
C=CCn1cc(C(=O)NCCCOCC)c(=O)c2cc(S(=O)(=O)N(CC)CC)ccc21	KB-V1 cytotox 2.9µM
Cc1cccnc1C(NC(=O)C1CCN(CCCc2ccccc2)CC1)c1ccc(F)cc1 (stereo unspecified)	none (no result: SW480 rerep, MCF10A rerep)
CCOC(=O)c1cnc2ccc(OCC)cc2c1Nc1ccc(OCc2ccccc2Cl)cc1	none (no result: SW480 rerep, IL1B secr inh, MCF10A rerep)
CCc1nc2ccccc2c(C(=O)Nc2ccc(C)cc2)c1C	none
c1ccc(-c2noc(CN3CCN(c4cnccn4)CC3)n2)cc1	SW480 rerep inconclusive, MCF10A rerep inconclusive
CCOc1ccc(NC(=O)c2nc(S(=O)(=O)Cc3ccc(F)cc3)ncc2Cl)cc1	KB-V1 cytotox inconclusive (no result: SW480 rerep, IL1B secr inh, MCF10A rerep)
COc1ccc(CC(N)c2csc(Nc3cc(NCc4ccco4)ncn3)n2)cc1 (stereo unspecified)	IL1B secr inh -51 (no result: SW480 rerep, MCF10A rerep)
Cc1cc(C)nc(NC(=NCCc2c[nH]c3ccccc23)NC(=O)Nc2ccccc2)n1	SW480 rerep inconclusive, MCF10A rerep 26µM
Cc1ccc2nc(SCc3cccc([N+](=O)[O-])c3)nc(C)c2c1	KB-V1 cytotox inconclusive, MCF10A rerep inconclusive
CCOC(=O)c1cccc(NC(=O)c2cc3c(Cl)nc4ccc(C)cc4c3s2)c1	none (no result: SW480 rerep, IL1B secr inh, MCF10A rerep)
C=C1CCC[C@]2(C)C[C@H]3OC(=O)C(CNCCN(CC)CC)[C@H]3CC12 (stereo partly specified)	SW480 rerep inconclusive, IL1B secr inh -96
OC1(c2cccc(C(F)(F)F)c2)CCN(c2ncnc3c2[nH]c2ccccc23)CC1	SW480 rerep inconclusive, KB-V1 cytotox inconclusive, MCF10A rerep inconclusive, KB-3-1 tox inconclusive
CCN1C[C@@H]2[C@@H]3C(=O)N(Cc4ccccc4)C(=O)[C@@H]3[C@](CC)(C(=O)OC)N2C1=NC	none
COC(=O)c1c(C)n(-c2ccccc2)c2ccc(O)cc12	SW480 rerep inconclusive, KB-V1 cytotox 21µM, MCF10A rerep inconclusive, KB-3-1 tox inconclusive
COc1cccc(-c2cc(C(F)(F)F)nc(NCCc3ccc(OC)c(OC)c3)n2)c1	KB-3-1 tox inconclusive (no result: SW480 rerep, IL1B secr inh, MCF10A rerep)
COc1cc(C(C)=O)ccc1OCC(=O)OCCCOC(=O)COc1ccc(C(C)=O)cc1OC	none
COc1ccc(CCN2C(=O)CC(N3CCN(S(=O)(=O)c4ccccc4)CC3)C2=O)cc1OC (stereo unspecified)	KB-V1 cytotox inconclusive
CCCCCCCCCCOC(=O)Cn1c(COc2ccccc2OC)[n+](C)c2ccccc21	SW480 rerep inconclusive, IL1B secr inh -91, MCF10A rerep 5.8µM, KB-3-1 tox inconclusive

From PubChem
